Structures are written as SMILES. Among all 48,000 compounds or so, about 13,000 (27%) showed an effect of 50% or more. The list shows a part of the results.

The assay has as its system Wolbachia pipientis. The assay can be described thus: Anti-Wolbachia Cell-Based Screen. In kind it is functional. Set-up: scale not given: in the data most compounds retested in dose-response had high values. As to conditions: 5 µM.
Regarding `COc1cc2c(cc1OC)S(=O)(=O)N(Cc1cccc(C)c1)C2=O`, the “Percent Effect” value is -2.103%.

As for `CC(C)CC(=O)N1CCC2(CC1)[C@@H]1CN(C(=O)N(C)C)C[C@@H]1C(=O)N2C`, the “Percent Effect” value is -15.87%. Regarding `Cc1ccc(C(=O)Nc2cn[nH]c2)cc1C`, the “Percent Effect” value was -10.82%. To `Cc1nc2c(c(C)c1CC(=O)NCc1ccccc1F)c(=O)[nH]n2C` belongs 107.2%. In the case of `CN(Cc1ccco1)C[C@@H]1OC[C@H]2CN(Cc3nccs3)CC[C@H]21.O=C(O)C(F)(F)F.O=C(O)C(F)(F)F` it was 3.908%.

Consider `Cc1cnn(CC2CCCCN2C(=O)c2sccc2C#N)c1` (centres undefined), for which the “Percent Effect” value was -11.17%. `O=C(NCc1ccccc1CN1CCC(O)CC1)Nc1ccccc1`: the “Percent Effect” value is recorded as 6.714%. To `COC(C(=O)N1CCCN(Cc2cscn2)CC1)c1ccccc1` (centres undefined) belongs -16.29%; to `Cn1c(C(F)(F)F)nn(CCNC(=O)c2nc3ccccc3s2)c1=O`, -27.26%; to `O=C(c1cccc(O)n1)N1CCC(O)(CN2CCC(F)(F)CC2)C1` (centres undefined), 119.2%. Turning to `CCc1[nH]ncc1C(=O)N1CCN(c2nc(C)cc(OC)n2)CC1`, the “Percent Effect” value is listed as -4.996%. In the case of `Cc1nn(C)c2c(N3CCN(C(=O)NC4CCCCC4)CC3)ncnc12` it was 8.343%; in that of `N#Cc1cccc(N2CC3(CCN(C(=O)c4cccnc4)C3)CC2=O)c1.O=C(O)C(F)(F)F` (centres undefined), 6.163%. To `NCC1Cc2cc(-c3cncc(C(=O)N4CCOCC4)n3)cc(Cl)c2O1` (centres undefined) belongs -2.851%; to `Cn1cc(S(=O)(=O)N2CCCC2CC(=O)c2cccs2)cn1` (centres undefined), -23.33%; to `O=C(Nc1ccc(F)cc1)C1CSCN1` (centres undefined), 136.1%. For the molecule `CSc1ncccc1C(=O)N1CCC2(CC1)c1nc[nH]c1CCN2C`, the “Percent Effect” value is recorded as 9.792%.

With `CCc1nnc2n1CCN(C(=O)C(OC)c1ccccc1)C2` (centres undefined), the “Percent Effect” value is recorded as -1.714%. On to `CC(C)(C)OC(=O)N1CCC(C(=O)NC2CCS(=O)(=O)C2)CC1` (centres undefined), for which the “Percent Effect” value is given as 6.733%. Consider `CCCC(C#N)NC(=O)COC1CCCCC1` (centres undefined), for which the “Percent Effect” value was determined as -4.378%.

Turning to `O=C(NCCc1nnc2n1CCCCC2)N1CCC2(CCOC2)C1` (centres undefined), the “Percent Effect” value is reported as 10.36%. In the case of `N#Cc1cccnc1NCCNC(=O)N1CCCC(C(F)(F)F)C1` (centres undefined) it was -23.68%; in that of `COC(=O)C(C)NC(=O)CSCc1nc(O)c2cc(C(C)C)sc2n1` (centres undefined), 3.354%; in that of `Cn1cc(CN2CC[C@H]3C[C@@H](c4nc(C5CC5)cs4)O[C@@H]3C2)cn1`, -0.3412%. In the case of `Cc1cc(-c2cnn(CCNC(=O)C3CC3)c2C2CC2)on1` it was 8.757%; in that of `COc1cc(N2CCC(c3nccn3Cc3ccccn3)CC2)ncn1`, 2.703%; in that of `CCn1cnnc1CNC(=O)N1CCN(Cc2ccccc2)CC1`, 4.693%.

On to `O=C(NCCc1ccccc1)NCCN1CCC(c2cccs2)CC1`, for which the “Percent Effect” value is on record as 129.5%.

For `CCCC(=O)N1CCC2(CC1)CN(Cc1cccc(C)n1)C(=O)CO2`, the “Percent Effect” value turned out to be 88.89%. In the case of `CSCCC1c2nc[nH]c2CCN1Cc1ccccc1C(F)(F)F` (centres undefined), the “Percent Effect” value was -7.167%.

As for `COc1ccccc1CC(=O)N1CC[C@@]2(CCCO2)[C@@H](OC)C1`, the “Percent Effect” value is reported as 3.075%. `COC(=O)c1cccn1C1CCN(C(=O)c2ccc(C)[nH]c2=O)CC1`: the “Percent Effect” value is 102.8%. To `O=C(NC(CN1CCCC1)c1ccccc1)c1c(O)cc(F)cc1F` (centres undefined) belongs -3.42%; to `O=c1ccc2c([nH]1)CCC(NS(=O)(=O)C1CC1)C2` (centres undefined), 112.2%.

Turning to `O=C(Cc1csc(N2CCNC2=O)n1)NC(c1ccccc1)C1CC1` (centres undefined), the “Percent Effect” value was -8.956%.

For `Cc1ccc(CNc2cc(N3CCCC3CO)ncn2)s1` (centres undefined), the “Percent Effect” value came out at 116.3%. In the case of `Cc1ccc(CN(Cc2cccnc2)C2CC(C)(C)NC(C)(C)C2)s1.O=C(O)CC(O)(CC(=O)O)C(=O)O` it was 9.465%; in that of `CCc1cnc(N2C[C@@H]3[C@@H](C(=O)NCC(C)C)CCS(=O)(=O)[C@@H]3C2)nc1`, -5.453%; in that of `Cc1nn(CC(=O)N2CCC(Nc3cccnn3)CC2)c(C)c1Cl`, -11.96%. In the case of `CCn1cnnc1CNC(=O)N1CCN(c2cccc(OC)c2)CC1` it was 2.392%. In the case of `CC(C)NC(=O)CN(C)C(=O)c1c(Br)c2ccccc2n1C` it was -8.15%; in that of `Cc1noc(C)c1CN(C)c1ncnc2ccccc12`, 85.55%; in that of `CC(C)c1n[nH]c(C2CN(C(=O)c3cccc4cn[nH]c34)CCO2)n1` (centres undefined), 2.376%. As for `Cc1nn(C)c2ncc(S(=O)(=O)N3CCCC(C(N)=O)C3)cc12` (centres undefined), the “Percent Effect” value worked out at -2.512%. In the case of `COc1ccc([C@@H]2CN(Cc3cccnc3N)C[C@H]2NC(C)=O)cc1` it was 100.4%. To `COCCn1cc(C(=O)N2CCCC2c2cccs2)c2ccccc21` (centres undefined) belongs 20.58%; to `COCC(=O)N1CCN(C(=O)Cc2cccs2)[C@H]2CS(=O)(=O)C[C@H]21`, 102.4%; to `c1ccc(-c2noc(C3CCN(CCCn4cncn4)CC3)n2)cc1`, -0.715%. In the case of `CN1CCC2(Cc3ccccc3CN(C(=O)CCN)C2)C1` (centres undefined) it was 104.1%.

For the molecule `COc1ncccc1CNC(=O)c1csc(Br)c1`, the “Percent Effect” value is listed as -3.895%. Regarding `Cc1cc2[nH]c(=O)c(=O)[nH]c2cc1S(=O)(=O)NC1CCC(C)CC1` (centres undefined), the “Percent Effect” value was 107.5%.

With `O=C(NCCNc1ccc(C(F)(F)F)cn1)c1cc(Cl)ccc1F`, the “Percent Effect” value is 114.8%. To `Cc1cccc(N2CC[C@@H]3[C@@H](CO[C@H]3CNS(C)(=O)=O)C2)n1` belongs -14.44%; to `O=C(c1cc(-c2ccco2)nc2c(Cl)cccc12)N1CCS(=O)(=O)CC1`, -1.812%; to `CC(=O)c1cnc(NCC2OCCc3ccccc32)nc1C` (centres undefined), 8.592%.

Take `CCOC(C)c1noc(CN2CCCNCC2)n1` (centres undefined): the “Percent Effect” value is reported as 2.297%.

For `CN(C)C(=O)CO[C@H]1CO[C@@]2(CCN(Cc3ccoc3)C2)C1`, the “Percent Effect” value is -7.87%. To `CC(C)NC(=O)N1CCCC2(CCCCN2)C1` (centres undefined) belongs -45.21%; to `Cc1cc(=O)n2nc(Oc3ccc(Cl)c(C)c3)sc2n1`, 81.92%; to `COc1ccccc1CN1C(=O)O[C@@H]2CN(Cc3cccc(C)n3)C[C@@H]21`, 8.298%. To `CCn1ccnc1CN1CCCN(C(=O)Cn2nc(C)cc2C)CC1` belongs -3.678%; to `COC[C@]1(O)CCN(Cc2c[nH]c(CC3CCCC3)n2)CC1(C)C`, 12.99%; to `COc1ccc(OCc2cc(C(=O)N3CCN[C@H](C)C3)n[nH]2)c(Cl)c1`, -13.06%. To `O=C(c1ccco1)N1C(CN2CCOCC2)[C@]2(O)CC[C@H]1CC2` (some centres undefined) belongs 107%; to `NC(=O)[C@@H]1Cc2ccccc2CN1S(=O)(=O)N1CCCCC1`, 78.36%; to `CCc1nccc(CN2CCC(CNC(=O)c3occc3C)C2)n1` (centres undefined), -2.673%.

In the case of `COc1ccc(-c2noc([C@@H]3C[C@@H](O)CN3C3CCCCC3)n2)cc1`, the “Percent Effect” value is -13.77%.

Regarding `CNC(=O)CN(C)c1nc(-c2ccncc2)nc2c1CCN(C(C)=O)C2`, the “Percent Effect” value was -5.976%. As to `CN(Cc1cnn(C)c1)C(=O)NC1CCN(Cc2ccccn2)CC1`, the “Percent Effect” value is on record as -4.519%. Regarding `CCN1CCC(N2CCN(c3cc(-c4nc(C)no4)ccn3)CC2)CC1`, the “Percent Effect” value stood at 10.41%. To `Cc1noc(C)c1C(=O)N1CCSc2ccc(Cl)cc21` belongs 93.15%; to `Cc1cnn(CC2CCCN2C(=O)c2ccccc2-n2cnnn2)c1` (centres undefined), 114.3%. `O=C(C1CCN(c2snc3ccccc23)CC1)N1CCCCCC1`: the “Percent Effect” value was 0.1158%.

Consider `Cc1nc(N(C)C)nc2c1COCC21CCN(C(=O)NC(C)C)C1` (centres undefined), for which the “Percent Effect” value was 14.65%.

With `Cc1nc(NC(C)C)nc2c1CN(Cc1cccs1)CC2`, the “Percent Effect” value is listed as 0.7721%. In the case of `CCOc1cc(/C=C/c2ncc(C(=O)O)s2)cc(Br)c1OC` it was 120.5%; in that of `CC(C)N(C)Cc1cn2c(n1)CN(C(=O)Cc1ccsc1)CC2.O=C(O)C(F)(F)F`, -0.9088%; in that of `CN(Cc1ccc(F)cc1)CC1(O)CCN(C(=O)c2cccs2)C1` (centres undefined), 131.3%. In the case of `O=C(CCC1CCCCC1)NCc1nnc2ccccn12` it was -0.7171%.

For `O=C(c1cncc(N2CCC3(CCCNC3)C2)n1)N1CCCC1` (centres undefined), the “Percent Effect” value came out at 43.3%. For `COCCN1C(=O)[C@]2(CC[C@@H]3CN(C(=O)NC4CCCC4)C[C@@H]32)N=C1C`, the “Percent Effect” value is -7.65%.

On to `O=C(c1coc(-c2ccccc2)n1)N1CCS(=O)(=O)CC1`, for which the “Percent Effect” value amounted to -26.15%. In the case of `CCCS(=O)(=O)CC(=O)NC(C)c1cccc(-n2cccn2)c1` (centres undefined) it was -8.263%; in that of `O=S(=O)(NCCN1CC=CC1)c1cncc(Cl)c1`, -9.615%; in that of `CC(Cn1cncn1)NC(=O)Nc1ccc(F)cc1OCC1CC1` (centres undefined), 4.941%. For the molecule `CC1CN(CCc2ccccn2)CCN1c1ccc2nncn2n1` (centres undefined), the “Percent Effect” value is listed as 129.7%. In the case of `CC(NC(N)=O)C(=O)NCc1ccc(Br)c(F)c1` (centres undefined) it was -7.533%; in that of `CCOc1ccc(N2CCC(C(O)c3ccccc3)CC2)nn1` (centres undefined), -5.535%. In the case of `N#Cc1ccsc1N1CCC(Sc2ncc[nH]2)C1=O` (centres undefined) it was 95.53%; in that of `O=C(O)C(F)(F)F.O=C(O)C(F)(F)F.c1cncc(COCC2CC[C@H]3[C@H](CCN3CC3CCOCC3)O2)c1` (some centres undefined), -3.08%; in that of `COCCN(CCOC)C(=O)c1ccn(-c2ccccc2Cl)n1`, 2.098%. To `CC(C)C(=O)NC1CCCN(C(=O)c2ccc(O)c(Cl)c2)C1` (centres undefined) belongs 88.73%; to `CCc1n[nH]c(C2CN(C(=O)c3ccc(NC4CC4)nc3)CCO2)n1` (centres undefined), 134.6%.

As for `Cn1ccnc1CN1CCc2c(COCC3CC3)nn(C)c2C1`, the “Percent Effect” value is 104.2%.

In the case of `COCC(=O)N1CCN(c2ccc(C(=O)OC)cc2)CC1C` (centres undefined), the “Percent Effect” value was -2.487%. As to `Cc1cc(C2CCCN2C(=O)NCc2cccnc2N(C)C)on1` (centres undefined), the “Percent Effect” value is recorded as -7.167%. For the molecule `CCCc1nc(Cn2c(=O)n(C)c3ccccc32)no1`, the “Percent Effect” value is reported as -1.157%. To `COc1cc(C)ccc1OCC(=O)Nc1ccnc(OCCN(C)C)c1` belongs 10.45%.

Consider `CS(=O)(=O)c1ccc(NCc2ccccc2)cn1`, for which the “Percent Effect” value is listed as -7.161%. Take `COCC(NC(=O)NCc1sc(C)nc1C)c1ccco1` (centres undefined): the “Percent Effect” value is given as -12.64%. Take `O=S(=O)(c1ccc(F)cc1)N1CCCCC1c1cc[nH]n1` (centres undefined): the “Percent Effect” value was 93.21%. To `O=C(O)C(F)(F)F.O=C(c1cnccn1)N1CCCC2(CCN(Cc3ccc(F)cc3)C2)C1` (centres undefined) belongs 8.086%; to `COc1ccc(-c2nc(CNC3CCc4nc(C)nn4C3)no2)cc1` (centres undefined), 131.6%.

In the case of `CN1CCN(Cc2cn3c(n2)CN(Cc2cccc(F)c2)CC3)CC1.O=C(O)C(F)(F)F.O=C(O)C(F)(F)F.O=C(O)C(F)(F)F`, the “Percent Effect” value worked out at 118.6%. In the case of `O=C(NC1CCN(c2snc3ccccc23)CC1)C1CCC1` it was 9.197%; in that of `Cc1nc(-c2ccccc2)n(CC(=O)NC2CCCC2)n1`, 94.43%; in that of `CN(C)C(=O)c1ccccc1NC(=O)N[C@@H]1c2ccccc2C[C@@H]1O`, -11.76%. `CNC(=O)CC1CC2(CCN(c3ncccn3)CC2)c2ccccc21.O=C(O)C(F)(F)F` (centres undefined): the “Percent Effect” value is -15.28%. For `Cn1c2ncccc2c(=O)n1CC(=O)Nc1ccc(F)c(F)c1`, the “Percent Effect” value worked out at 107.1%.

These data come from ChEMBL document CHEMBL3988442, “University of Dundee, Small-Polar-MMV Screening Library” (2021).
